High-throughput results (PubChem BioAssay)
A selection: hits, their analogues and other compounds. The true share with any hit is near 2.4%.
S1P3 antagonist: S1P3 (human) receptor antagonism; Q99500; AID 485; hit rate 0.27% among 170,000; inhibition, % at 4.98 µM; CHO S1P3 NFAT-BLA reporter, FRET fluorescence, antagonist mode;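 active = inhibition above the plate cutoff, the mean inhibition of test wells on that plate plus 3 SD, cut at about 28% in these data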;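 also: cells challenged with S1P at its EC80 of 0.8 µM; blue over green emission ratio from cleaved BLA substrate after 4 h stimulation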
EP2 modulator: EP2 receptor (human) modulation; hit rate 0.83% among 260,000; induction, % at 25 µM; AID 940; EP2-expressing cells, cAMP HTRF FRET, PGE2 co-stimulation;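 active = compounds whose cAMP rise, as percent of the full-agonist control response, exceeds 60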;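 also: rat C6 glioma line stably carrying human EP2 under a CMV promoter; the protocol text gives 20 µM as final concentration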
EP2 antag: EP2 receptor (human) inhibition | P43116 | C6 glioma cells expressing human EP2, cAMP TR-FRET; cells stimulated with saturating PGE2 | inhibition, % at 25 µM | hit rate 0.52% among 260,000;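 active = percent inhibition above 40 after rounding to a whole number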;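 also: rat C6 glioma host cells with rolipram phosphodiesterase inhibitor present; the protocol text gives 20 µM as final concentration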
S1P4 agonist: agonists of human S1P4 receptor | S1P4-expressing cell line, agonist reporter assay | activation, % at 4.98 µM | hit rate 0.35% among 220,000; in the data active = activation above about 11%
Target sequence (O95977 whole entry, looked up): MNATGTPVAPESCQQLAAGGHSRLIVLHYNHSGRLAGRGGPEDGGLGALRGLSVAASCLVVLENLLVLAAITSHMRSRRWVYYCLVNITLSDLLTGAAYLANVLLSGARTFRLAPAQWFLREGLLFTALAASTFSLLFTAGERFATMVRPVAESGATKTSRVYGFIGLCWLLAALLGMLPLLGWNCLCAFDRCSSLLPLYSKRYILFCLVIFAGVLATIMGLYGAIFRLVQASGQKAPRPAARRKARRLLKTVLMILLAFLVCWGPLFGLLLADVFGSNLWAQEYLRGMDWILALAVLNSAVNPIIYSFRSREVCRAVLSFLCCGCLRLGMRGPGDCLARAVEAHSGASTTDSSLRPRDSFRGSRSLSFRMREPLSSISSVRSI
Insulin prom inh: TRM-6 insulin promoter activity inhibition | TRM-6 cells (human fetal islet line), insulin promoter-eGFP reporter, imaging; reporter expression induced with tamoxifen | inhibition, % at 2 µM | hit rate 0.9% among 130,000;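 active = inhibition above the mean plus 3 SD, with well images judged a real hit on visual review, cut at about 60% in these data, passing the limit was not always enough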
S1P4 antagonist: human S1P4 receptor antagonism. hit rate 0.26% among 220,000. inhibition, % at 4.98 µM. S1P4-expressing cells, antagonist mode, reporter read-out. O95977; in the data active = inhibition above about 29%
A number is an active result; ! = not confirmed by another sample.

What do the screens show for `C=CCn1c(Cc2ccccc2)n[nH]c1=S`?
S1P3 antagonist: inactive; EP2 modulator: inactive; EP2 antag: inactive; S1P4 agonist: inactive; Insulin prom inh: inactive; S1P4 antagonist: inactive

What do the screens show for `CCC[C@H](N[C@@H](C)C(=O)N1[C@H](C(=O)O)C[C@@H]2CCCC[C@@H]21)C(=O)OCC`?
EP2 modulator: inactive; EP2 antag: inactive

What do the screens show for `Nc1nc(-c2cccc([N+](=O)[O-])c2)cc(-c2cc(-c3cccc([N+](=O)[O-])c3)nc(N)n2)n1`?
EP2 modulator: inactive; EP2 antag: 43.8

Results for CCOC(=O)c1c(NC(=O)CNCC(O)CO)sc(C)c1C (stereo unspecified) ?
S1P3 antagonist: inactive; EP2 modulator: inactive; EP2 antag: inactive; S1P4 agonist: inactive; Insulin prom inh: inactive; S1P4 antagonist: inactive

What do the screens show for `CCN(CC)CCNc1ncnc2c1[nH]c1ccc(OC)cc12`?
EP2 modulator: inactive; EP2 antag: inactive; S1P4 agonist: inactive; S1P4 antagonist: inactive

Results for CCCSC1=N/C(=C/c2ccsc2)C(=O)N1c1ccccc1 ?
S1P3 antagonist: inactive; EP2 modulator: 63; EP2 antag: inactive; S1P4 agonist: inactive; Insulin prom inh: inactive; S1P4 antagonist: inactive

How did CC(C(=O)Nc1cc([N+](=O)[O-])ccc1Cl)N1CCN(c2ccc(O)cc2)CC1 (stereo unspecified) do in these assays?
S1P3 antagonist: inactive; EP2 modulator: inactive; EP2 antag: inactive; S1P4 agonist: inactive; Insulin prom inh: 72; S1P4 antagonist: inactive

What do the screens show for `CCOc1ccc2[nH]c(=O)c(CN(CCc3ccccc3)C(C)=O)cc2c1`?
EP2 modulator: inactive; EP2 antag: inactive

Results for CC(C)(C)n1nnnc1C(c1cccs1)N(Cc1ccccc1)Cc1ccco1 (stereo unspecified) ?
S1P3 antagonist: inactive; EP2 modulator: inactive; EP2 antag: inactive; S1P4 agonist: inactive; Insulin prom inh: inactive; S1P4 antagonist: inactive

How did O=C(NC1CC1)c1cc2c(s1)-c1ccccc1OC2 do in these assays?
S1P3 antagonist: inactive; EP2 modulator: inactive; EP2 antag: inactive; S1P4 agonist: inactive; S1P4 antagonist: inactive

Results for O=C(CNC(=O)c1ccccc1C(=O)O)c1ccccc1 ?
S1P3 antagonist: inactive; EP2 modulator: inactive; EP2 antag: inactive; S1P4 agonist: inactive; Insulin prom inh: 78; S1P4 antagonist: inactive

How did Cc1cc2nc(/N=C(\N)NC(=O)C(C)C)nc(C)c2cc1C do in these assays?
S1P3 antagonist: inactive; EP2 modulator: inactive; EP2 antag: inactive; S1P4 agonist: inactive; S1P4 antagonist: inactive

What do the screens show for `CCC(=O)Nc1ccc(F)c(Cl)c1`?
S1P3 antagonist: inactive; EP2 modulator: inactive; EP2 antag: inactive; S1P4 agonist: inactive; Insulin prom inh: inactive; S1P4 antagonist: inactive

How did CS(=O)(=O)Nc1ccc(Nc2c3ccccc3nc3ccccc23)cc1 do in these assays?
EP2 modulator: inactive; EP2 antag: 64

Results for CC(C)Oc1ccccc1Cn1c(=O)sc2ccccc21 ?
EP2 modulator: 83; EP2 antag: inactive

What do the screens show for `COC(=O)C1=CN(C(C)C)C=C(C(=O)OC)C1c1cccc(OC)c1`?
S1P3 antagonist: inactive; EP2 modulator: inactive; S1P4 agonist: inactive; Insulin prom inh: inactive; S1P4 antagonist: inactive

What do the screens show for `CSCCC(NS(=O)(=O)c1ccc(Br)cc1)C(=O)OCC(=O)NC1CC1` (stereo unspecified)?
S1P3 antagonist: inactive; EP2 modulator: inactive; EP2 antag: inactive; S1P4 agonist: inactive; Insulin prom inh: 83; S1P4 antagonist: inactive

What do the screens show for `Cc1cc2c(cc3c(=O)n(CC(=O)NC4CCCC4)nc(C)n32)s1`?
EP2 modulator: inactive

How did COc1ccc(C(=O)CSc2nnc(-c3ccc(OC)c(OC)c3)o2)cc1 do in these assays?
EP2 modulator: inactive; EP2 antag: 58.6

What do the screens show for `CCc1cc2ccc(C)cc2nc1SCC(=O)N1CCCC1`?
EP2 modulator: inactive; EP2 antag: inactive

Results for CS[C@@]12C(=O)C[C@@]3(C)[C@@H](CC[C@@]3(O)C(=O)CO)[C@H]1CCC1=CC(=O)CC[C@]12C ?
EP2 modulator: inactive; EP2 antag: 51.1

What do the screens show for `O=C1C2CCCN2C(c2ccc(F)cc2)N1c1cccc(Cl)c1` (stereo unspecified)?
S1P3 antagonist: inactive; EP2 modulator: inactive; EP2 antag: inactive; S1P4 agonist: inactive; S1P4 antagonist: inactive

What do the screens show for `Cc1cc(=O)n2[nH]cc(C(=O)N[C@H](C)Cn3nnc4ccccc43)c2n1`?
EP2 modulator: inactive; EP2 antag: inactive

How did COC(=O)c1ccc(N2CCN(C(C)=O)CC2)c(NC(=O)COc2ccccc2C)c1 do in these assays?
S1P3 antagonist: inactive; EP2 modulator: inactive; EP2 antag: inactive; S1P4 agonist: inactive; S1P4 antagonist: inactive

How did Fc1ccc2nc3[nH]c4ccccc4c3nc2c1 do in these assays?
S1P3 antagonist: inactive; EP2 modulator: inactive; EP2 antag: inactive; S1P4 agonist: inactive; Insulin prom inh: 90.9; S1P4 antagonist: inactive
